The entries come from a sample that favours hits as a whole.
ST2 inh: blocks human ST2 binding to IL-33; Q01638; AID 1259354; inhibition, % for hits at 17 µM; AlphaLISA ST2-Fc/biotin-IL-33 interaction, 1 h; 78,000 compounds, 2.3% hits; in the data active = inhibition above about 30%
Target sequence (Q01638 whole entry, looked up): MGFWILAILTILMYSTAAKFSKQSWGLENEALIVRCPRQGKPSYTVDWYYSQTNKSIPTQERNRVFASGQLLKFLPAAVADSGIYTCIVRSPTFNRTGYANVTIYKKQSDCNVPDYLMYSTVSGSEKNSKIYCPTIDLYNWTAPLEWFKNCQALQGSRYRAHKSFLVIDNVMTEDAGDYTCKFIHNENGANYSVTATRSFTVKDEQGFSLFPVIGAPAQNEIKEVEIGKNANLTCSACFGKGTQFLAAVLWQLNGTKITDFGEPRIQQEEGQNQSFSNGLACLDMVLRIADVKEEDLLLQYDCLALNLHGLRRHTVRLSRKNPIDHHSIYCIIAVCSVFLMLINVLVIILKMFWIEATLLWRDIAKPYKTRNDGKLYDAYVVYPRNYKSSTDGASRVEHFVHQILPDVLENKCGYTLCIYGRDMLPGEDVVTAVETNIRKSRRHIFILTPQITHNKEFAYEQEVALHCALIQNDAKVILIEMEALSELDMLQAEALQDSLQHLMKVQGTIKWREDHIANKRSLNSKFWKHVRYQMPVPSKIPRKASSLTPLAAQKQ
Active calls of the source: *.

`NC(=O)CCS(=O)(=O)c1ccc(Br)cc1` gave ST2 inh inactive.
Screening CC(C)C(=O)NC1CC(=O)N(c2ccc(F)cc2)C1 (stereo not drawn) returned ST2 inh inactive.
`N#CC(c1ccccc1)C(C#N)c1ccccc1` (stereo not drawn) gave ST2 inh inactive.
For C=CCn1c(C)nc2c(sc3nc4c(cc32)COC(C)(C)C4)c1=O the results were ST2 inh inactive.
Screening N#C/C(=C\c1cc(Cl)ccc1O)c1nc2ccccc2[nH]1 returned ST2 inh 35.0%*.
Screening COc1cc(/C=C2/SC(=Nc3ccccc3)NC2=O)ccc1O returned ST2 inh 38.0%*.
`CC(=O)Oc1ccc(-c2nc3ccc(Cl)cc3c(=O)o2)cc1` gave ST2 inh inactive.
Screening O=C(Nc1ccccc1[N+](=O)[O-])C1=C(O)CCn2c1nc1ccccc12 returned ST2 inh 34.0%*.
COc1cc(/C=C2/SC(N3CCC(C)CC3)=NC2=O)cc(OC)c1OC was read as ST2 inh inactive.
`CN(CCN1CCCCC1=O)Cc1cc2n(n1)CCNC2` gave ST2 inh inactive.
For COc1cc(N2CCC(Cn3cc(CO)nn3)CC2)ncn1 the results were ST2 inh 65.0%*.
O=C(CCCc1ccccc1)Nc1ccc(C(=O)O)cc1 was read as ST2 inh inactive.
COc1ccc(-c2cc(C(F)(F)F)nc(N3CCCC3)n2)cc1 was read as ST2 inh inactive.
Screening COc1ccc(N2C(=O)C(O)=C(C(C)=O)C2c2cccc([N+](=O)[O-])c2)cc1 (stereo not drawn) returned ST2 inh inactive.
`O=C1CCCN1C1CCCN(CCn2cc[nH]c2=O)C1` (stereo not drawn) gave ST2 inh inactive.
Screening COc1ccc(NC(=O)N2CCN(C)CC2)cc1 returned ST2 inh inactive.
Screening O=C(c1cccc(F)c1)N1CCN(c2ccc(Cl)cc2)CC1 returned ST2 inh inactive.
For COc1ccc2c(C)nc(N=C(N)N=C(C)c3ccccc3C(=O)O)nc2c1 the results were ST2 inh inactive.
N#CSCCCCOc1ccccc1Cl was read as ST2 inh inactive.
O=C(CCc1ccccn1)N1CCc2c([nH]c3ccccc23)C1c1ccccc1F (stereo not drawn) was read as ST2 inh inactive.
CC1CCC(NC(=O)CN2CCN(Cc3ccc(F)cc3Cl)C2=O)CC1 (stereo not drawn) was read as ST2 inh inactive.
`COc1ccc(NC(=S)N[C@H]2C[C@H]3C(=O)NC[C@@H](CCC(=O)NC4CC4)N3C2)cc1` gave ST2 inh inactive.
Screening CSCCC(NC(=O)c1ccccc1)C(=O)Nc1ccc(C)cc1 (stereo not drawn) returned ST2 inh inactive.
`CC(C)NC(=O)C1CC(=O)N(c2ccc(F)c(Cl)c2)C1` (stereo not drawn) gave ST2 inh inactive.
`COCCN1C(=O)N(Cc2cccnc2)C(=O)C12CCN(Cc1nc(-c3ccccc3)cs1)CC2` gave ST2 inh inactive.
For O=C(O)C[C@@H]1CCN(C(=O)Cc2cccs2)C[C@@H]1CCN1CCOCC1 the results were ST2 inh 54.0%*.
Screening c1ccc(OCCCn2ccnc2)cc1 returned ST2 inh inactive.
Screening Nn1c(SCc2nc3ccccc3[nH]2)nnc1-c1cccc(Br)c1 returned ST2 inh inactive.
For C=CCN1C(=O)NC(=O)/C(=C/c2cccc(OCc3ccccc3Cl)c2)C1=O the results were ST2 inh inactive.
`CCOc1ccc(OCC)c(S(=O)(=O)n2ccnc2C)c1` gave ST2 inh inactive.
`Nc1c(S(=O)(=O)O)cc(Nc2ccc(Nc3nc(Cl)nc(Nc4ccc(S(=O)(=O)O)cc4)n3)c(S(=O)(=O)O)c2)c2c1C(=O)c1ccccc1C2=O` gave ST2 inh 81.0%*.
Screening CCCOc1cccc(C(=O)Nc2ccccc2Cl)c1 returned ST2 inh inactive.
Screening Nc1nnc(-c2ccccc2)o1 returned ST2 inh inactive.
`CC[C@H]1CN(C(=O)c2cccnc2N2CCOCC2)CC[C@@]1(C)O` gave ST2 inh inactive.
Screening Cc1cc(N2CCOCC2)nc2ccc(NC(=O)CCC(=O)Nc3ccc4c(c3)OCCO4)cc12 returned ST2 inh inactive.
For O=C(c1ccc([N+](=O)[O-])cc1Cl)N(Cc1ccccc1)Cc1ccccc1 the results were ST2 inh 38.0%*.
`CC1=CC(=NS(=O)(=O)c2cccc([N+](=O)[O-])c2)C=CC1=O` gave ST2 inh inactive.
For CC1=C(C(=O)Nc2ccc(C)cc2C)C(c2cccs2)n2nnnc2N1 (stereo not drawn) the results were ST2 inh inactive.
For O=C1NC[C@@H](CCC(=O)N2CCOCC2)N2C[C@@H](NC(=S)NCc3ccco3)C[C@@H]12 the results were ST2 inh inactive.
For O=C(/C=C/c1ccccc1)CC(O)CCc1ccccc1 (stereo not drawn) the results were ST2 inh inactive.
Screening COC(=O)c1c(NC(=O)CSc2nccn2C)sc2c1CCC(C(C)(C)C)C2 (stereo not drawn) returned ST2 inh 35.0%*.
`COc1ccccc1N1CCN([C@@H]2[C@H](O)[C@H](CO)O[C@@H]2CNC(=O)Nc2cccc(Cl)c2)CC1` gave ST2 inh inactive.
Screening CCOc1ccc(NC2=CC(=NS(=O)(=O)c3ccc(OCC)cc3)c3ccccc3C2=O)cc1 returned ST2 inh 93.0%*.
`CC(=O)N(C1=C(N(C)C)C(=O)c2ccccc2C1=O)c1cccc(Cl)c1` gave ST2 inh 31.0%*.
For O=c1[nH]c2c(s1)C1c3cc([N+](=O)[O-])ccc3OCC1CS2 (stereo not drawn) the results were ST2 inh inactive.
COc1ccc(NC(=O)CCN2C(=O)c3ccc([N+](=O)[O-])cc3C2=O)c(OC)c1 was read as ST2 inh inactive.
`CCCCN(CC)S(=O)(=O)Cc1ccccc1` gave ST2 inh inactive.
Screening Fc1ccc(-c2cc(C(F)(F)F)nc(N3CCCC3)n2)cc1 returned ST2 inh inactive.
Screening CN(CC(=O)N1CCN(Cc2ccccc2)CC1)S(=O)(=O)c1ccc(Cl)cc1 returned ST2 inh inactive.
Screening O=S(=O)(N=S(N1CCCCC1)N1CCCCC1)c1ccccc1 returned ST2 inh inactive.
Screening O=C(NCCCN1CCCCC1)c1ccc2c(c1)NC(=O)C(N1CCCCC1)S2 (stereo not drawn) returned ST2 inh inactive.
O=C(Nc1ccc2oc(-c3cccc(F)c3)nc2c1)c1ccc([N+](=O)[O-])cc1 was read as ST2 inh inactive.
Screening CCN(CC)C(=O)CSc1cc(=O)n(C)c2cc(Cl)ccc12 returned ST2 inh inactive.
CN1C(=O)N(CCCc2ccncc2)C(=O)C12CCN(Cc1ccc3c(c1)OCO3)CC2 was read as ST2 inh inactive.
Cc1cnc(C(=O)N2CCC3(CCCN(Cc4ccccc4F)C3=O)C2)[nH]1 (stereo not drawn) was read as ST2 inh inactive.
`CCOC(=O)Cn1c(=O)oc2cc(Cl)ccc21` gave ST2 inh inactive.
Screening Cc1ccc(Cn2ccc(NC(=O)c3cc(C4CC4)on3)n2)cc1 returned ST2 inh inactive.
